# Pol beta inh: qHTS Assay for Inhibitors of DNA Polymerase Beta. Pol beta primer extension/strand displacement, fluorescence kinetic. Potency, µM (doses to about 114 µM), most hits filed as inhibitors. actives 1.3% (n = 340,000). AID 485314, 2010
#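 Kinetic readout of DNA synthesis with strand displacement by Pol beta. Compound and 10 nM enzyme sit 15 min at room temperature; 50 nM substrate starts the reaction, read immediately and at 10 min.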
# PI5P4Ka inh: qHTS for Inhibitors of phosphatidylinositol 5-phosphate 4-kinase (PI5P4K) | PI5P4Kalpha enzyme, ADP-Glo luminescence, 60 min; hits give low values | max response, % | actives 1.2% (n = 330,000); active means max response of -50% or lower; inconclusive means between -30% and -50%; inactive means -30% or higher; further: value at the top dose of about 77 µM
#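 Quantitative HTS of the MLSMR library against PI5P4Kalpha with substrate. ATP added last at 5 microM final; room temperature, 60 minutes. Remaining ATP depleted, ADP converted and read as luminescence.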
# Pol eta inh-1: qHTS for Inhibitors of Polymerase Eta | recombinant Pol eta, fluorescent DNA replication assay | AID 588591, 2011 | Potency, µM (titrated, usually from 114 µM), most hits filed as inhibitors | DNA polymerase eta (Homo sapiens), Q9Y253 | actives 1.2% (n = 390,000)
#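 Fluorescent replication assay: 50 nM final substrate added after a 15 min room-temperature compound preincubation with 10 nM enzyme. Signal taken at 0 min and again at 10 min.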
# Pol iota inh: qHTS for Inhibitors of Polymerase Iota | DNA polymerase iota (Homo sapiens), Q9UNA4 | Pol iota fluorescent replication assay, 10 min | Potency, µM (doses to about 115 µM), usual class: inhibitors | actives 1% (n = 390,000) | AID 588590, 2011
#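 Fluorescent replication assay read twice, at 0 min and 10 min after adding 50 nM (final) substrate. Enzyme (10 nM) and compounds were first incubated 15 min at room temperature; enzyme-free buffer wells were negative controls.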
# Pol kappa inh-1: qHTS for Inhibitors of Polymerase Kappa; Potency, µM (highest dose often 107 µM), most hits filed as inhibitors; purified Pol kappa, fluorescent DNA synthesis assay, 10 min; DNA polymerase kappa (Homo sapiens), Q9UBT6; actives 0.53% (n = 400,000)
#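 Activity was followed as the change in fluorescence between reads at 0 and 10 min after starting the reaction with 50 nM substrate. Beforehand, 10 nM polymerase had been preincubated with compound for 15 min at room temperature.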
# WRN helicase inh-1: qHTS for Inhibitors of WRN Helicase; AID 651768, 2012; Potency, µM (highest dose often 114 µM), usual class: inhibitors; Bifunctional 3'-5' exonuclease/ATP-dependent helicase WRN (Homo sapiens), Q14191; actives 0.46% (n = 360,000); WRN helicase unwinding, fluorescent forked duplex, kinetic; further: nearly all actives have a fitted effect of over 55% in size
#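 Screening of the MLSMR collection measured strand separation of a quenched forked DNA duplex (100 nM) by 20 nM WRN with 2 mM ATP, all final. Compounds were preincubated with enzyme 15 min at room temperature.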
# TbPGK inh: qHTS for inhibitors of Phosphogylcerate Kinase: Hit Validation Screen; shares compounds with Pol kappa inh-1; actives 79% (n = 500); Potency, µM (highest dose often 57.5 µM), most hits filed as inhibitors; TbPGK coupled GAPDH assay, Kinase-Glo luminescence; further: nearly all actives have a fitted effect of over 65% in size
# Pol iota confirm: qHTS for Inhibitors of Polymerase Iota: Confirmatory Assay for Cherry-picked Compounds; shares compounds with Pol kappa inh-1; Potency, µM, hits mostly inhibitors; Pol iota primer extension, TAMRA/BHQ fluorescence; actives 77% (n = 1,500)
# Pol kappa inh-2: qHTS for Inhibitors of Polymerase Kappa: Confirmatory Assay for Cherry-picked Compounds; purified Pol-kappa, fluorescent strand-displacement substrate; shares compounds with Pol eta inh-1; AID 720501, 2013; Potency, µM, actives largely listed as inhibitors; actives 76% (n = 920)
# Pol eta inh-2: qHTS for Inhibitors of Polymerase Eta: Confirmatory Assay for Cherry-picked Compounds. Potency, µM, hits mostly inhibitors. actives 64% (n = 2,600). shares compounds with Pol eta inh-1. Pol eta primer extension, TAMRA/BHQ fluorescence, 10 min
# WRN helicase inh-2: qHTS for Inhibitors of WRN Helicase: Confirmatory Assay for Cherry-picked Compounds; shares compounds with WRN helicase inh-1; Potency, µM (highest dose often 57.1 µM), actives largely listed as inhibitors; WRN helicase DNA unwinding, fluorescence kinetic; actives 63% (n = 610); further: nearly all actives have a fitted effect of over 65% in size
# TO displacement: qHTS for Inhibitors of WRN Helicase: Thiazole Orange DNA Binding Counterscreen; thiazole orange DNA binding displacement, fluorescence; Potency, µM (highest dose often 57.1 µM), usual class: inhibitors; shares compounds with WRN helicase inh-1; actives 10% (n = 610);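 further: drop in dye fluorescence marks compound binding to DNA; nearly all actives have a fitted effect of over 60% in size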
# BLM helicase inh: qHTS for Inhibitors of WRN Helicase: BLM Helicase Counterscreen for WRN Inhibitors. shares compounds with WRN helicase inh-1. Recombinant BLM helicase DNA unwinding, red fluorescence. Potency, µM (doses to about 57.1 µM), most hits filed as inhibitors. actives 60% (n = 610). AID 720503, 2013; further: nearly all actives have a fitted effect of over 60% in size
# Target sequence (P54132 whole entry, looked up): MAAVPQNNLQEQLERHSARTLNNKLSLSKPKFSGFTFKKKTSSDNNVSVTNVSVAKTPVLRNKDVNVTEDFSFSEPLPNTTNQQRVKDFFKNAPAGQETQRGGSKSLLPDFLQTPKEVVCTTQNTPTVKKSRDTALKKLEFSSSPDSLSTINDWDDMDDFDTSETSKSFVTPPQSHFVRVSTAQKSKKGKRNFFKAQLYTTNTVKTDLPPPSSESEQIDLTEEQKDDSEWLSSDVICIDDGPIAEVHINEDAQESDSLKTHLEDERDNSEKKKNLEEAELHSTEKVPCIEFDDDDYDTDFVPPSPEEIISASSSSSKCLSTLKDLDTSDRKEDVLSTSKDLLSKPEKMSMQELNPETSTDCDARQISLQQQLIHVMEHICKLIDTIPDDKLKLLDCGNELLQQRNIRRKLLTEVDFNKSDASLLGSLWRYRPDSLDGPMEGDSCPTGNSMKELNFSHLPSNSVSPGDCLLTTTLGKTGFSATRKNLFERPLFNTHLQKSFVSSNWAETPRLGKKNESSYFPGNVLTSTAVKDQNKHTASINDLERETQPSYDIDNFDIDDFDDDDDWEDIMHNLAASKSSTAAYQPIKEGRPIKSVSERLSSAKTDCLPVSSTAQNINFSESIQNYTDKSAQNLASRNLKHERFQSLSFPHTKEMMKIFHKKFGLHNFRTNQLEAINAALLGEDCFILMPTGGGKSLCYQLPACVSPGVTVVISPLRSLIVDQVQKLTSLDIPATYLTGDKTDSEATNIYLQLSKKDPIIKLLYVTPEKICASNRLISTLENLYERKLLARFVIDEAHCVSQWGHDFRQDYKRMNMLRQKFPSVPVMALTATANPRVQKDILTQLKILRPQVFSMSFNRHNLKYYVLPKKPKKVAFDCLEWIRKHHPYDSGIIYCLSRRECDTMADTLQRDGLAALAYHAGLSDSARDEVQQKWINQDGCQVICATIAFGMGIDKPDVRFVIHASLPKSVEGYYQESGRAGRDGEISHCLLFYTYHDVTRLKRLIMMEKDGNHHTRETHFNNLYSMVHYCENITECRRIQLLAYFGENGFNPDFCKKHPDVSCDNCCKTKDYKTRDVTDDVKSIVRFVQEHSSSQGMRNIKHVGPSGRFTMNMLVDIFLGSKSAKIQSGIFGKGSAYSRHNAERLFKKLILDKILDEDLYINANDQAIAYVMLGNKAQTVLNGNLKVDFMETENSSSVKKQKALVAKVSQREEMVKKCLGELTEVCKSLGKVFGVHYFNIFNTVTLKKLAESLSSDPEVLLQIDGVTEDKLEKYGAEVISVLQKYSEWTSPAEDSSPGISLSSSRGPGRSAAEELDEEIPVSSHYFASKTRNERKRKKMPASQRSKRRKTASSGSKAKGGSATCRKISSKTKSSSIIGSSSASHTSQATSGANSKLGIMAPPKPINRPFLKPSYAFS
# A number is an active result; n = inactive; u = inconclusive; x = no result given; [ ] = dose if it differs, or a comment. Most compounds without a hit are left out; they make up all but 2.8% or so of the library. Unless noted, the call rests on the fitted dose curve; in most records, active means well fitted curve in the direction sought with a large enough effect; inconclusive means small, poorly fitted or top-dose-only effect, or another doubt; inactive means no such curve, though single readings can be large; an effect the other way counts as inactive or inconclusive.
SMILES,Pol beta inh,PI5P4Ka inh,Pol eta inh-1,Pol iota inh,Pol kappa inh-1,WRN helicase inh-1,Pol iota confirm,Pol eta inh-2,WRN helicase inh-2,TO displacement,BLM helicase inh,others
O=C(O)CC(C(=O)O)N1C(=O)/C(=C/C=C/c2ccco2)SC1=S (stereo unspecified),0.79µM,-55,0.89µM,1.6µM,n,10µM,5.3,3,3.8µM,3.8µM,4.8µM,TbPGK inh=2.9µM
O=c1/c(=C\c2cccn2-c2ccccc2)sc2nc3ccccc3n12,n,n,n,n,n,n,x,x,x,x,x,
CC(C)(C)n1ncc2c(=O)n(Cc3cccc(Oc4ccccc4)c3)cnc21,x,x,x,n,n,x,x,x,x,x,x,
O=C1Nc2ccccc2/C1=N\N=C\c1ccc(O)c(O)c1,4.5µM,-56,3.2µM,2.2µM,5.6µM,32µM,u,17,6.8µM,u,6.8µM,
CN1/C(=C\C=C2/SC(=S)N(CC(=O)O)C2=O)C(C)(C)c2ccccc21,40µM,n,45µM,x,u,50µM,38,34,22µM,n,22µM,Pol kappa inh-2=34
CCCOc1ccc(C(=O)CCN2CCN(C(=O)OCC)CC2)cc1,n,n,n,n,n,u,x,x,n,n,n,
NC(=O)c1ccc(NC(=O)COC(=O)/C=C/c2ccc(Br)o2)cc1,x,-58,2.8µM,22µM,35µM,32µM,42,67,u,n,17µM,TbPGK inh=8.2µM;Pol kappa inh-2=u
CC1=NOC(=O)/C1=C\c1ccc(-c2ccc(Cl)c(C(=O)O)c2)o1,14µM,u,4.5µM,11µM,35µM,35µM,42,21,19µM,n,27µM,
Cc1cc(C)n2nc(CNC(=O)c3cccc(Cl)c3)nc2n1,n,x,n,n,n,x,x,x,x,x,x,
CCc1cc(=O)oc2cc(C)c(CN3CCCC3)c(O)c12,7.9µM,x,22µM,3.2µM,8.9µM,32µM,u,30,15µM,24µM,3.8µM,Pol kappa inh-2=24
Nc1sccc1C(=O)NC1CC1,x,n,x,x,x,n,x,x,x,x,x,
O=C(CCCN1C(=O)/C(=C/c2ccco2)SC1=S)Nc1ccccc1C(=O)O,n,-82,11µM,22µM,u,32µM,34,19,19µM,n,24µM,Pol kappa inh-2=8.4
C/C(N)=C(/C#N)C(=O)CSc1nnc(Nc2cccc(C)c2)s1,39.8µM,-50.4,20µM,u,u,u,75.2,u,n,n,u,
O=C(CSc1nc2ccccc2o1)N/N=C/c1ccc(O)c(O)c1,u,-89,3.5µM,2.5µM,7.1µM,8.9µM,17,12,2.7µM,u,1.9µM,TbPGK inh=3.3µM;Pol kappa inh-2=8.4
Cc1ccc(-n2c(C)cc(/C=N/NC(=O)CC3(C)OCCO3)c2C)c(C)c1,n,n,n,u,n,n,x,x,x,x,x,
COc1cc(-c2nnc(SCc3cc(=O)oc4cc(O)c(O)cc34)o2)cc(OC)c1OC,0.89µM,x,0.71µM,1.1µM,1.1µM,10µM,2.4,1.1,2.4µM,19µM,0.96µM,TbPGK inh=0.92µM
O=C(/C=C/c1ccccc1Cl)NC1CCCCC1,n,n,n,n,n,n,x,x,x,x,x,
CC(NCc1ccc(S(N)(=O)=O)cc1)C(=O)N1CCc2ccccc21 (stereo unspecified),n,n,n,n,n,n,x,x,x,x,x,
CC(=O)Nc1sc2c(c1-c1nc3ccccc3s1)CCNC2,x,x,x,x,x,x,21,x,x,x,x,Pol kappa inh-2=8.4
CC(C)c1ccc(N2C(=O)/C(=C/N(C)C)SC2=S)cc1,u,n,u,7.9µM,u,20µM,4.2,3,12µM,n,14µM,Pol kappa inh-2=30
O=C1C=C(NCCc2cc(Br)c(O)c(Br)c2)C(=O)c2ncccc21,x,-73.8,3.55µM,3.16µM,28.2µM,25.1µM,16.8,26.9,21.5µM,u,19.2µM,Pol kappa inh-2=23.8
CN(c1ccccc1)c1ccc(/C=C(\CCC(=O)O)c2nc3ccccc3s2)cc1[N+](=O)[O-],8.9µM,u,8.9µM,22µM,u,27µM,27,67,22µM,27µM,8.6µM,
Cc1ccc2nc3[nH]c(=O)[nH]c(=O)c3c(N)c2c1,x,n,n,n,n,n,u,x,x,x,x,
COC(=O)CCC(C)C1CCC2C3CCC4CC(O)CCC4(C)C3=CC(=O)C12C (stereo unspecified),x,n,n,n,n,n,x,x,x,x,x,
CCN(CC)CCCNc1nc2ccccc2c2[nH]c3ccc(OC)cc3c12,x,n,10µM,18µM,18µM,25µM,3,30,6.8µM,u,u,Pol kappa inh-2=3.4
Nc1nc2c(s1)CCc1c-2cnn1-c1ccccc1,u,u,79µM,14µM,n,n,24,67,30µM,n,30µM,

# From PubChem
